Screens (PubChem BioAssay)
An excerpt weighted towards active compounds, which were near 3.9% of everything screened.
PLCg1 inh = PLC-gamma1 enzyme inhibitors, primary screen, biochemical, fluorescence, purified enzyme; inhibition, % at 12.2 µM; fluorogenic substrate; actives 0.84% (n = 370,000); 1-phosphatidylinositol 4,5-bisphosphate phosphodiesterase gamma-1 (Homo sapiens), P19174; AID 720700, 2013; in the data active means inhibition above about 9.5%
HIF activator = HIF pathway transcriptional activators, primary screen, cell-based, U2OS HRE-luciferase, luminescence; U2OS HRE-luciferase reporter; normalized: DMSO 0%, desferrioxamine 100%; activation, % at 7.5 µM (by protocol); actives 0.32% (n = 300,000);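 active means mean activation of at least 10% of the iron chelator positive control signal, with at least half of replicates also reaching 10%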
AHR activator = AHR activators, primary screen, cell-based, luminescence, luciferase reporter, human | activation, % at 5 µM | AHR-responsive luciferase reporter cells | actives 2.5% (n = 320,000) | AID 2796, 2010; in the data active means activation above about 47%
sPLA2-III inh = human group III sPLA2 inhibitors, primary screen, biochemical, QFRET, BODIPY PC-A2 liposome substrate; Group 3 secretory phospholipase A2 (Homo sapiens), Q9NZ20; QFRET BODIPY PC-A2 liposome hydrolysis, fluorescence; inhibition, % at 12.2 µM; actives 0.56% (n = 370,000);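 active means inhibition above mean plus 3 SD of compounds lying within the high and low control bounds, cut at about 19% in these data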
Yeast superoxide = reduction of superoxide in aged yeast, primary screen, HTS; actives 0.18% (n = 330,000); superoxide response (% of plate mean), % at 10 µM; S. cerevisiae aged cells, superoxide DHE fluorescence; stronger effect = lower value; AID 2690, 2010;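 active means superoxide response under a set limit, about three screen SD below normal, cut at about 65% in these data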;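 further: yeast aged for seven days with compound at 30 °C before DHE staining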
PLCb3 inh = human PLC-beta3 inhibitors, primary screen, biochemical, fluorescence. 1-phosphatidylinositol 4,5-bisphosphate phosphodiesterase beta-3 (Homo sapiens), Q01970. Purified PLC-beta3, fluorogenic substrate. inhibition, % at 12.2 µM. actives 0.18% (n = 370,000). AID 720704, 2013; in the data active means inhibition above about 11%
Target sequence (Q01970 whole entry, looked up): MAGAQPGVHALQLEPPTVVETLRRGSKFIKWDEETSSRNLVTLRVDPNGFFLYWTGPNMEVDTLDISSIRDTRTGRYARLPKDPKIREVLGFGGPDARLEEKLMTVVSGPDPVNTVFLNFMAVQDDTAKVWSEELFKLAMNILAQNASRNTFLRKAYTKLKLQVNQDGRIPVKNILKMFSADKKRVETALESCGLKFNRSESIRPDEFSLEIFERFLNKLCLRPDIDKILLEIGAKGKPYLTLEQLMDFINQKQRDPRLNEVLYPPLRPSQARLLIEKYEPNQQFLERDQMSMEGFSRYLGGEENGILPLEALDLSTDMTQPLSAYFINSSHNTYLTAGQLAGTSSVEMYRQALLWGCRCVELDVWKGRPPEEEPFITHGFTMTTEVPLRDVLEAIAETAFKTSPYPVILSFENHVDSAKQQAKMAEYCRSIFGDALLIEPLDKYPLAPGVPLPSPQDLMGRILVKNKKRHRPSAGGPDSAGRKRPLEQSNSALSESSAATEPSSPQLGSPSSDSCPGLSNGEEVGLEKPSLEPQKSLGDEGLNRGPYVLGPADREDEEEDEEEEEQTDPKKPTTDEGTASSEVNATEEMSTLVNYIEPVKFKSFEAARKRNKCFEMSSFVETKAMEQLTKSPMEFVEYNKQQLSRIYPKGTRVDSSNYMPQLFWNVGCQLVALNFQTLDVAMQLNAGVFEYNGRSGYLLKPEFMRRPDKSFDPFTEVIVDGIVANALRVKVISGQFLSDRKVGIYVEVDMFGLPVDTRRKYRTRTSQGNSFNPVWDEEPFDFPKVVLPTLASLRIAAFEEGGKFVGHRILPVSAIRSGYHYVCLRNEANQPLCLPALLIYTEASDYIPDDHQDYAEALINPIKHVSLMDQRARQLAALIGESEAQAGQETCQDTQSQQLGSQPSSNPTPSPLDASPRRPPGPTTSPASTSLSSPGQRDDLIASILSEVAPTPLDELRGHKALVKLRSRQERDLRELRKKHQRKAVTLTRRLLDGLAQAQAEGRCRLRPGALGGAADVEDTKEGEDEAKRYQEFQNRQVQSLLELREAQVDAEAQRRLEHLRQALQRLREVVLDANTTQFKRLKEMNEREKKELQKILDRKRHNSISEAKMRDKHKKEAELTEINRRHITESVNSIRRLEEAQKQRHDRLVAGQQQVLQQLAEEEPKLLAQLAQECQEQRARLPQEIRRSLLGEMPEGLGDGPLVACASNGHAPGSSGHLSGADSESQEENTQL
Each line names hits and unclear results; the compound was inactive in the other large screens.

COc1ccc(C(=O)Nc2ccc3cn[nH]c3c2)c(OC)c1	AHR activator 56
Cc1snc(S(=O)(=O)/C(C#N)=N/Nc2cccc(C(F)(F)F)c2)c1C#N	AHR activator 98 (no result: PLCg1 inh, sPLA2-III inh, PLCb3 inh)
CCN1CCn2c3c(c4cccc(C)c42)CCCC31 (configuration not stated)	AHR activator 61
COc1ccc(-c2nc3ncccc3o2)cc1NC(=O)c1ccco1	AHR activator 76
O=C(NC(=S)NCCC1=CCCCC1)c1ccccc1Br	AHR activator 49.6
C[n+]1c2n(c3ccccc31)N=C(c1ccc(Br)cc1)CS2	AHR activator 60
O=C1/C(=C/c2c[nH]c3ccccc23)CCC/C1=C\c1c[nH]c2ccccc12	AHR activator 65
CCCC(=O)NC1CCc2cc(OC)c(OC)c(OC)c2-c2ccc(OC)c(=O)cc21 (configuration not stated)	none (no result: HIF activator, AHR activator, Yeast superoxide)
CCOC(=O)COn1c(-n2nc(C)cc2C)nc2ccccc2c1=O	none
CC(C)COc1ccc(-c2csc(N3CCC(C(N)=O)CC3)n2)cc1	none (no result: HIF activator, AHR activator, Yeast superoxide)
O=C(CCS(=O)(=O)c1ccccc1)Nc1nc2c(s1)COc1ccccc1-2	AHR activator 63
O=[N+]([O-])CC(=Nc1ccc(Cl)cc1)N/N=C\c1oc(O)c2ccccc12	AHR activator 95
COc1cc([N+](=O)[O-])ccc1NC(=O)N1CCCCCC1	none
Cc1ccc(-c2nc3ncccc3o2)cc1NC(=O)c1ccccc1	none
CCOC(=O)[C@]12CCCCC/C=C\1N(Cc1ccc(OC)cc1)C(=O)[C@H]2CC(=O)NCC12CC3CC(CC(C3)C1)C2	none (no result: HIF activator, AHR activator, Yeast superoxide)
COc1ccc(C)cc1NC(=O)C(OC(=O)CNC(=O)c1cccc(F)c1)c1ccccc1 (configuration not stated)	AHR activator 72
N#Cc1c(N)nc2c(c1N)CC(=O)N2c1ccccc1-c1ccccc1	none
COC(C(=O)NNC(=O)CCc1ccccc1)c1ccccc1 (configuration not stated)	none
CC(=O)c1cccc(NC(=O)C2C3C=CC(C3)C2C(=O)O)c1 (configuration not stated)	none
CCOc1ccc(S(=O)(=O)N2CCC(C(=O)OC(C)C(=O)NC3CCCCC3C)CC2)cc1 (configuration not stated)	none (no result: HIF activator)
CC(C)(C)c1ccc(C(=O)Nc2ncn[nH]2)cc1	AHR activator 70
CCCC(=O)Nc1cc(C)c2c(=O)oc3ccccc3c2n1	AHR activator 53
CNc1cncc(-c2ccc(OCCCN(C)C)nc2)n1	none (no result: HIF activator, AHR activator, Yeast superoxide)
O=C1NC2=C(CCc3ccccc32)C(c2ccc(Br)cc2)N1 (configuration not stated)	AHR activator 60.6 (no result: HIF activator)
CCn1c(COc2ccc(C)cc2)nnc1SCC(=O)Nc1ccccc1-c1ccccc1	none (no result: HIF activator, AHR activator, Yeast superoxide)
O=C(Cc1ccsc1)NNC(=O)c1ccccc1O	none
CN(C)c1ccc(N2C(=O)CSC2=S)cc1	AHR activator 52
CSCCC(NC(=O)c1ccccc1Cl)C(=O)N(C)Cc1cccs1 (configuration not stated)	none
CCC(Sc1nncn1C)C(=O)Nc1nnc(-c2ccccc2Cl)s1 (configuration not stated)	AHR activator 51.8
COc1ccc(/C=C/C(=O)NC(=S)NNC(=O)c2cc(OC)c(OC)c(OC)c2)cc1OC	none
NC(=O)COC(=O)CC1CC2CCC1C2 (configuration not stated)	none
COc1ccc(C(=O)N/N=C/c2ccc(OC)c(CN3CCN(c4ccc(F)cc4)CC3)c2)cc1	none
CCCN(CC(=O)Nc1ccccc1C)C(=O)c1ccc(OCc2c(C)noc2C)cc1	none (no result: HIF activator, AHR activator, Yeast superoxide)
Cc1nc2ccc(S(=O)(=O)Nc3ccc(-c4nc5cccnc5s4)cc3)cc2s1	AHR activator 69
Brc1ccc(N/N=C(/N=Nc2nn[nH]n2)c2ccccc2)cc1	HIF activator 83.6
Cc1ccc2oc3c(SCc4nc5ccccc5[nH]4)nc(C)nc3c2c1	none (no result: HIF activator)
Cc1cc(NS(=O)(=O)c2ccc(NC(=O)CSc3nnc(-c4cccnc4)n3-c3ccccc3)cc2)nc(C)n1	none (no result: HIF activator, AHR activator, Yeast superoxide)
CCNC(=S)N1N=C2c3ccccc3CCC2C1c1ccc(F)cc1 (configuration not stated)	AHR activator 51.4
Cn1c(CCNC(=O)c2ccco2)nc2cc(NC(=O)NC3CCCCC3)ccc21	none
O=C(N/N=C/c1ccccn1)c1c[nH]c2ccccc12	AHR activator 57
O=C(NC1CCCC1)c1cc(-c2cccs2)on1	HIF activator 32
O=C(O)CCCC(=O)Nc1nncs1	none
CCCS(=O)(=O)NC(=O)C1(C)CCN(C(=O)c2ccccc2OC(C)=O)C1 (configuration not stated)	none (no result: HIF activator, AHR activator, Yeast superoxide)
Cc1ccc(NS(=O)(=O)c2ccc(Cl)c(C(=O)Nc3cccc(C(=O)O)c3)c2)cc1	none
Cc1csc(NC(=O)c2cnc3ccccc3n2)n1	AHR activator 57
NS(=O)(=O)c1cc(C(=O)OCC(=O)N2CCc3ccccc3C2)ccc1Cl	none (no result: HIF activator)
COCc1c(C(=O)OCC(=O)N2c3ccccc3CC2C)oc2ccccc12 (configuration not stated)	none
Cc1nnc(N/N=C/c2ccc(Br)cc2)n1N	none
COc1ccc(NC(=O)CN(c2ccc(OC)cc2)S(=O)(=O)c2c(C)nn(C)c2C)cc1	none
O=c1c(-c2ccco2)[n+]([O-])c2ccccc2n1OCc1c(F)cccc1F	AHR activator 49
O=C(CNc1ccc(F)cc1)N/N=C/c1c(O)ccc2ccccc12	none
CCCn1cnc2cc(NC(=O)c3ccco3)ccc21	AHR activator 60.4
COc1ccccc1CCn1cnc(-c2ccc(OC)c(OC)c2)c1CC(C)C	none (no result: HIF activator, AHR activator, Yeast superoxide)
COc1cccc(/C=N/Nc2nc3ccccc3[nH]2)c1O	HIF activator 11, AHR activator 60
FC(F)(F)c1ccc(-c2nc3ccccc3s2)cc1	none (no result: HIF activator, AHR activator, Yeast superoxide)
COc1ccc(C(=O)Nc2nc3ccccc3c(=O)[nH]2)cc1	AHR activator 74
COc1ccc(-n2c(SCc3ccc([N+](=O)[O-])cc3)nnc2-c2ccco2)cc1	none (no result: HIF activator, AHR activator, Yeast superoxide)
Cc1ccccc1-n1c(SCC(=O)NC2CC2)nc2ccccc2c1=O	none (no result: HIF activator, AHR activator, Yeast superoxide)
COP(=O)(OC)c1ccc(NCc2cc(O)ccc2O)cc1	none (no result: HIF activator, AHR activator, Yeast superoxide)
CCN(CC)c1ccc(/C=N/NC(=O)CNC(=O)c2ccccn2)cc1	AHR activator 60
